Data: PubChem BioAssay

Molecular target: Voltage-gated potassium channel subunit beta-2 (Rattus norvegicus) (UniProt P62483)
Assay: enhancers of rat Kvbeta2 NADPH turnover – biochemical, NADPH fluorescence, primary screen (AID 623;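 active = NADPH fluorescence slope more negative than the mean of all samples by about 3 SD, 99.7% confidence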;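 note: fluorescence intensity change per second fitted from 20 to 320 s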)
Conditions: Recombinant KvBeta, NADPH fluorescence decrease slope, 10 min; at 10 µM; stronger effect = lower value

Voltage-gated potassium channel subunit beta-2 (Rattus norvegicus), sequence (P62483 whole entry, looked up): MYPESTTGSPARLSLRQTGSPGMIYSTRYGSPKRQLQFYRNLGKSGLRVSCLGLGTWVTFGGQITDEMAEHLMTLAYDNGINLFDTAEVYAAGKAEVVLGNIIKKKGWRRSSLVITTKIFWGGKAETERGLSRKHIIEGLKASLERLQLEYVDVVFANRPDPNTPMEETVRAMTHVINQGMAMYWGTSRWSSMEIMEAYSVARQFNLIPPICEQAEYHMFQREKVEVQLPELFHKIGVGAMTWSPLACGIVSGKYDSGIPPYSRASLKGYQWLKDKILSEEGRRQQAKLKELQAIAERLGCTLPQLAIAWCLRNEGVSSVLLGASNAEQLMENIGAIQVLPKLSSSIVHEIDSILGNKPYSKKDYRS

NADPH fluorescence slope, inactive:
COc1ccc(N2CCN(Cc3nc4c(c(=O)[nH]c(=O)n4C)n3CC(C)=O)CC2)cc1 -2.9e-05, COC(=O)c1ccccc1NC(=O)CSc1nc2c(c(=O)n(C)c(=O)n2C)n1C 2e-05, Cc1csc2ncc(C(=O)Nc3ccccc3Cl)c(=O)n12 5.1e-06, Cc1nc(-c2cccc(N)c2)cs1 -1e-05, Cn1c(=O)c2c([nH]c(=O)n2C)n(C)c1=O -0.000114, COc1ccc(NC(=O)c2cc(C3CC3)on2)c(OC)c1 -4.2e-05, Cc1nnc(SCc2cc(=O)[nH]c(N3CCCCC3)n2)s1 -3.2e-05, CCN1CCN(Cc2nc3c(c(=O)[nH]c(=O)n3C)n2Cc2ccccc2Cl)CC1 -3.1e-05, CSc1ccc(-c2nc(CSCC(=O)N3CCOCC3)c(C)o2)cc1 -5.8e-05, Cc1ccc(OCCN2CCN(C(=O)CCC(=O)Nc3nnc(C)s3)CC2)cc1 -6.3e-05, COc1ccccc1NC(=O)Cc1noc(CSc2cc(C)c3ccccc3n2)n1 -5.3e-05, COc1cc2nc(SCC(=O)NC3CC3)n(CCC3=CCCCC3)c(=O)c2cc1OC -4e-06, Cc1oc2cc3c(C(=O)OCCN(C)C)c(C)oc3cc2c1C(=O)OCCN(C)C -3.3e-05, CCN(CCCNC(=O)C1CCN(S(=O)(=O)c2cccc3nonc23)CC1)Cc1ccccc1 -4.9e-05, CCCCn1c(NCCC)nc2c1c(=O)[nH]c(=O)n2C -0.000106, N#Cc1ccccc1Cn1c(=O)n(Cc2ccc(C(=O)NCc3ccco3)cc2)c(=O)c2ccccc21 2e-05, CCOCCCn1c(=S)[nH]c2cc3c(cc2c1=O)OCO3 -5.9e-05, CCCSc1nnc(-c2ccccc2NC(=O)CC)c(=O)[nH]1 -4.2e-05, CC(C)Cc1nnc(NC(=O)CCC(=O)N2CCOCC2)s1 -3.6e-05, O=C(Nc1ccncc1)C1c2ccccc2Oc2ccccc21 -1e-05, O=[n+]1cc(-c2ccc(F)cc2)n([O-])c2c1CCC2 3.3e-05, COCCn1nnnc1CN(CCCN1CCOCC1)Cc1cc2c(C)ccc(C)c2[nH]c1=O 3e-05, CSc1ccc(S(=O)(=O)Nc2cccc(F)c2)cc1 -5.1e-05

Molecular target: Alpha-2C adrenergic receptor (Homo sapiens) (UniProt P18825)
Assay: compounds altering alpha2C-coupled GIRK flux – cell-based, HEK293 alpha2C/GIRK1/2, thallium flux, primary screen (AID 624);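 note: slope of fluorescence ratio to pre-addition baseline per second over 15 to 24 s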
Conditions: thallium flux BTC fluorescence, at 10 µM, actives lie on both sides

Alpha-2C adrenergic receptor (Homo sapiens), sequence (P18825 whole entry, looked up): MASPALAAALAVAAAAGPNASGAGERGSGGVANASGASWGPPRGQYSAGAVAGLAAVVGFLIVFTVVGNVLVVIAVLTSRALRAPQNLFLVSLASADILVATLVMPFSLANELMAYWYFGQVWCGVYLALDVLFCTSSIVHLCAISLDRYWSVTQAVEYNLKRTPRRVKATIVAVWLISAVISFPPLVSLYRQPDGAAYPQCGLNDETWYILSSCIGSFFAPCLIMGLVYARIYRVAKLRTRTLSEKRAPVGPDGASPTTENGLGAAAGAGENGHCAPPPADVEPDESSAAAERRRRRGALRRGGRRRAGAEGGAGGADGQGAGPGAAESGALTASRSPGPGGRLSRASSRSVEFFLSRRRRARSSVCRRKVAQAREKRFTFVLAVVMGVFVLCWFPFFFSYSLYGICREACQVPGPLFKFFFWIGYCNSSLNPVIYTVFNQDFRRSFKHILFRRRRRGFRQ

slope, inactive:
N#CCCN1CCN(S(=O)(=O)c2ccc(S(=O)(=O)NC3CCCCC3)cc2)CC1 0.00631, CCCN(CCC)C(=O)c1c(C)[nH]c(C(=O)OCC)c1C 0.00726, c1ccc2c(c1)CC(N1CCCCC1)c1ccccc1N2 (configuration not stated) 0.00466, CCOC(=O)N1CCN(C(=O)CSc2nnc(Cc3ccccc3)o2)CC1 0.00629, COc1ccc(CCNS(=O)(=O)c2ccc3oc(C(=O)O)c(C)c3c2)cc1OC 0.00543, Cc1cc(NC(=O)CSc2nc3c(c(=O)n2Cc2ccccc2)SC(C)C3)no1 (configuration not stated) 0.00456, c1ccc(OCc2nc(-c3ccccc3)no2)cc1 0.0046, CC1CCN(C(=O)CCNS(=O)(=O)c2ccccc2)CC1 0.00564, COc1ccccc1Oc1coc2c(CN3CCN(C)CC3)c(O)ccc2c1=O 0.00281, CCS(=O)(=O)N1CCCC(C(=O)NCc2ccccc2Cl)C1 (configuration not stated) 0.00474, Cc1ccc(NC(=O)c2ccco2)c(NC(=O)c2cccs2)c1 0.00493, Cc1cccc(-n2nc3c(c2NC(=O)CCC2CCCCC2)CS(=O)C3)c1C (configuration not stated) 0.00515, Cc1nc(N)c(C#N)c(-c2cccnc2)c1C 0.00561, COc1ccc(N2CCN(C(=O)C(C)(C)Oc3ccc(Cl)cc3)CC2)cc1 0.00674, CN1C(=O)CCC1(O)c1ccccc1 (configuration not stated) 0.00341, Cc1cc(=O)n(C)c(=O)n1CCCCCN1CCCC1 0.00473, COc1ccc(N2CCN(Cc3nc4c(c(=O)[nH]c(=O)n4C)n3CC(C)=O)CC2)cc1 0.00484, COC(=O)c1ccccc1NC(=O)CSc1nc2c(c(=O)n(C)c(=O)n2C)n1C 0.00766, Cc1csc2ncc(C(=O)Nc3ccccc3Cl)c(=O)n12 0.00716, Cc1nc(-c2cccc(N)c2)cs1 0.00706, Cn1c(=O)c2c([nH]c(=O)n2C)n(C)c1=O 0.00554, COc1ccc(NC(=O)c2cc(C3CC3)on2)c(OC)c1 0.00532, Cc1nnc(SCc2cc(=O)[nH]c(N3CCCCC3)n2)s1 0.00759, CCN1CCN(Cc2nc3c(c(=O)[nH]c(=O)n3C)n2Cc2ccccc2Cl)CC1 0.00512, CSc1ccc(-c2nc(CSCC(=O)N3CCOCC3)c(C)o2)cc1 0.00525, Cc1ccc(OCCN2CCN(C(=O)CCC(=O)Nc3nnc(C)s3)CC2)cc1 0.00527, COc1ccccc1NC(=O)Cc1noc(CSc2cc(C)c3ccccc3n2)n1 0.00168, COc1cc2nc(SCC(=O)NC3CC3)n(CCC3=CCCCC3)c(=O)c2cc1OC 0.00342, Cc1oc2cc3c(C(=O)OCCN(C)C)c(C)oc3cc2c1C(=O)OCCN(C)C 0.00351, CCN(CCCNC(=O)C1CCN(S(=O)(=O)c2cccc3nonc23)CC1)Cc1ccccc1 0.00388, CCCCn1c(NCCC)nc2c1c(=O)[nH]c(=O)n2C 0.00598, N#Cc1ccccc1Cn1c(=O)n(Cc2ccc(C(=O)NCc3ccco3)cc2)c(=O)c2ccccc21 0.00719, CCOCCCn1c(=S)[nH]c2cc3c(cc2c1=O)OCO3 0.00895, CCCSc1nnc(-c2ccccc2NC(=O)CC)c(=O)[nH]1 0.00431, CC(C)Cc1nnc(NC(=O)CCC(=O)N2CCOCC2)s1 0.00514, O=C(Nc1ccncc1)C1c2ccccc2Oc2ccccc21 0.0059, O=[n+]1cc(-c2ccc(F)cc2)n([O-])c2c1CCC2 0.00589, COCCn1nnnc1CN(CCCN1CCOCC1)Cc1cc2c(C)ccc(C)c2[nH]c1=O 0.00345, CSc1ccc(S(=O)(=O)Nc2cccc(F)c2)cc1 0.00352
